Source: PubChem (National Center for Advancing Translational Sciences (NCATS))
Only some compounds are listed: those with a hit (about 13% of all), similar ones and a draw of the others.
MARV entry inh = blocks Marburg virus binding to or entry into cells. Marburg virus pseudotyped entry inhibition, cell reporter. Potency, µM (highest dose often 37.8 µM), actives largely listed as inhibitors. 1.8% of 300,000 active; calls by dose curve; tested in HEK293 cells
Shiga toxin inh = inhibitors of Shiga toxin in Vero cells. Vero cells, Shiga toxin protein synthesis inhibition reporter. inhibition, % at 38.7 µM. 9.2% of 290,000 active. AID 2315; in the data active = inhibition mostly above about 28%, no sharp cut-off; inactive = mostly below about 43%
Lassa entry inh = inhibitors of Lassa virus binding or cell entry. 1.2% of 300,000 active. AID 540256. Lassa virus pseudotype entry inhibition, cell reporter. Potency, µM (series often up to 37.9 µM), hits mostly inhibitors; calls by dose curve; tested in HEK293 cells; also: nearly all actives have a fitted effect of over 50% in size
CHX counter = counter-screen hit for Shiga toxin inhibitors, cycloheximide; cell reporter, cycloheximide protein synthesis inhibition counterscreen; max response, %; 12% of 300,000 active; in the data active = max response mostly above about 13%, no sharp cut-off; inactive = mostly below about 14%; also: read at 38.3 µM for the half of the compounds with a filed dose
FMDV inh = foot and mouth disease virus antiviral activity; FMDV antiviral cell-based qHTS; Potency, µM (titrated, usually from 57.9 µM), actives largely listed as inhibitors; 1.2% of 410,000 active; calls by dose curve; tested in HEK293T cells; also: read-out not given here; nearly all actives have a fitted effect of over 45% in size
HCV inhibitor = inhibitors of hepatitis C virus infection. Huh7.5.1 HCVcc-Cre infection, luciferase reporter, 44 h. 3.4% of 340,000 active. AID 651820. Potency, µM (titrated, usually from 41.8 µM), actives largely listed as inhibitors; active = well fitted inhibition curve with a large enough effect; inconclusive = small, poorly fitted or top-dose-only effect, or another doubt; inactive = no such curve, though single readings can be large or run the other way
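Compounds are dispensed onto cells plated 4 h earlier at 1,000 per well, with HCVcc-Cre virus (about 0.5 moi) added next. Following 44 h of culture, luminescent signal is measured for 15 sec after 15 min with substrate at room temperature.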
Hits are given with their value.

O=C(c1cc(Cl)ccc1F)N1CCCC(Nc2ccc3c(c2)OCCO3)C1 (stereo unspecified) was read as MARV entry inh inactive, Shiga toxin inh inactive, Lassa entry inh inactive, CHX counter inactive, FMDV inh inactive and HCV inhibitor inconclusive.
For Cc1ccc(C(=O)Nc2ccc(C(=O)N3CCCCC3)cc2)o1 the results were Shiga toxin inh 52, CHX counter 26, FMDV inh inactive and HCV inhibitor inactive.
`CCOc1cccc2sc(N(CCN(CC)CC)C(=O)c3ccc(S(=O)(=O)N4CCCCC4)cc3)nc12` gave Shiga toxin inh inactive, CHX counter inactive, FMDV inh inactive and HCV inhibitor inactive.
For CCN(c1ccccc1)c1cc(C)nc2ncnn12 the results were Shiga toxin inh inactive, CHX counter inactive, FMDV inh inactive and HCV inhibitor inactive.
`COc1cccc(NC(=O)Nc2nnc([C@@H]3C[C@H](O)[C@@H](CO)O3)s2)c1` gave FMDV inh inactive.
Screening COc1ccc(C2=NOC(Cn3nc(-c4ccccc4)cc3C(=O)NCc3ccc(C)cc3)C2)cc1 (stereo unspecified) returned FMDV inh inactive and HCV inhibitor inactive.
`CCn1c(SCC(=O)Nc2ccc(C(C)=O)cc2)nc2nc3c(cc2c1=O)COC(C)(C)C3` gave Shiga toxin inh 122, CHX counter 32, FMDV inh inactive and HCV inhibitor inactive.
Cc1cc(C(=O)CSc2nnnn2-c2ccccc2)c(C)n1-c1ccc2c(c1)OCO2 was read as MARV entry inh inconclusive, Shiga toxin inh 50, Lassa entry inh 6.5µM, CHX counter 29, FMDV inh inactive and HCV inhibitor inconclusive.
Screening COC(=O)c1ccc2c(=O)n(CCCCCC(=O)N3CCN(c4cc(Cl)ccc4C)CC3)c(=O)[nH]c2c1 returned Lassa entry inh inconclusive and FMDV inh 14µM.
Cn1nccc1C(=O)Oc1cccc(/C=N/NC(=O)c2ccccc2O)c1 was read as Shiga toxin inh 32.6, CHX counter inactive, FMDV inh inactive and HCV inhibitor inactive.
`COC(=O)C1c2ccccc2-c2ccccc21` gave MARV entry inh inactive, Shiga toxin inh inactive, Lassa entry inh inactive, CHX counter inactive, FMDV inh inactive and HCV inhibitor inactive.
For CCOc1ccc(S(=O)(=O)NC2CCCC2)cc1C the results were MARV entry inh inconclusive, Shiga toxin inh inactive, Lassa entry inh inactive, CHX counter inactive, FMDV inh inactive and HCV inhibitor inactive.
`O=C(Nc1ccc(S(=O)(=O)Nc2ncccn2)cc1)c1ccccc1Br` gave Shiga toxin inh inactive, CHX counter inactive, FMDV inh inactive and HCV inhibitor inactive.
Screening Cn1nnnc1SCC(=O)Nc1ccc(Br)cc1Br returned MARV entry inh inactive, Lassa entry inh inactive, FMDV inh inactive and HCV inhibitor inactive.
`Cc1ccccc1NC(=O)Nc1ccccn1` gave CHX counter 28, FMDV inh inactive and HCV inhibitor inactive.
`CC(=O)Nc1ccc(Nc2ccccc2)cc1` gave Shiga toxin inh 59, CHX counter 27, FMDV inh inactive and HCV inhibitor inconclusive.
COc1ccc(/C=N/NC(=O)CSc2ccccc2)cc1OC was read as MARV entry inh inactive, Shiga toxin inh inactive, Lassa entry inh inconclusive, CHX counter 14, FMDV inh inactive and HCV inhibitor inactive.
O=C(NCc1ccccn1)c1ccc2nc(C3CCCCC3)oc2c1 was read as MARV entry inh inactive, Shiga toxin inh 31.9, Lassa entry inh inactive, CHX counter 21.7, FMDV inh inactive and HCV inhibitor inactive.
Screening CCOc1ccc(NC(=O)CSc2nnc(NC(=O)C3CC3)s2)cc1 returned MARV entry inh inactive, Shiga toxin inh inactive, CHX counter inactive, FMDV inh inactive and HCV inhibitor inactive.
Screening O=C(Nc1ccccc1OC(F)F)c1cc2c(s1)CCC2 returned Shiga toxin inh 43, CHX counter 40, FMDV inh inactive and HCV inhibitor inconclusive.
For COc1ccccc1NC(=O)C(=O)NCC1COc2ccccc2O1 (stereo unspecified) the results were MARV entry inh inactive, Shiga toxin inh inactive, Lassa entry inh inactive, CHX counter 23 and HCV inhibitor inactive.
Cc1nc(N)sc1-c1csc(Nc2cc(N(C)C)ccc2Cl)n1 was read as FMDV inh inactive.
For CN=Cc1nc(-c2ccccc2)oc1O the results were MARV entry inh inconclusive, Shiga toxin inh active, Lassa entry inh inconclusive, CHX counter 29.8, FMDV inh inactive and HCV inhibitor inactive.
For COc1ccc(-c2nc(Cn3c(SCc4ccccc4F)nc4ccncc43)c(C)o2)cc1OC the results were MARV entry inh inactive, Lassa entry inh inactive and FMDV inh inactive.
For Cc1ccc(NC(=S)/C(=C(\[O-])c2ccc(F)cc2)[n+]2ccccc2)cc1 the results were MARV entry inh inactive, Shiga toxin inh inactive, Lassa entry inh inactive, CHX counter 21, FMDV inh inactive and HCV inhibitor inactive.
For CS(=O)(=O)c1cccc(-c2nnc(NC(=O)c3ccc(S(=O)(=O)N4CCCC4)cc3)o2)c1 the results were MARV entry inh inactive, Lassa entry inh inactive, FMDV inh inactive and HCV inhibitor inactive.
COc1ccc(CN(C)CC(=O)NC(=O)Nc2ccccc2F)cc1 was read as FMDV inh inactive and HCV inhibitor inactive.
CC(=O)n1cc(N(C(=O)CCl)c2ccc(Cl)cc2)c2ccccc21 was read as Shiga toxin inh 61, CHX counter 27, FMDV inh 11µM and HCV inhibitor 3.5µM.
Screening Cc1ccc(-c2csc(NC(=O)Cc3ccc(F)cc3)n2)o1 returned MARV entry inh inactive, Shiga toxin inh inactive, Lassa entry inh inactive, CHX counter 15, FMDV inh inactive and HCV inhibitor inconclusive.
Screening Cc1ccc(S(=O)(=O)N2CCC[C@H]2C(=O)NC2=NCCS2)cc1 returned MARV entry inh inconclusive, Lassa entry inh inactive, FMDV inh inactive and HCV inhibitor inactive.
CN(C)c1ccc(C=Nc2ccc(N(C)C)cc2)cc1 was read as MARV entry inh inconclusive, Shiga toxin inh 78, Lassa entry inh inconclusive, CHX counter 36, FMDV inh inactive and HCV inhibitor inactive.
Screening Cc1ccc(-n2nnnc2SCC(=O)N2Cc3ccccc3CC2C(=O)O)cc1 (stereo unspecified) returned Shiga toxin inh inactive, CHX counter inactive, FMDV inh inactive and HCV inhibitor inactive.
Cc1ccc(/C=N/Nc2cn[nH]c(=O)n2)o1 was read as MARV entry inh inactive, Shiga toxin inh 87.8, Lassa entry inh inactive, CHX counter 24.4, FMDV inh inactive and HCV inhibitor inactive.
